Bioassay records deposited in PubChem BioAssay by National Center for Advancing Translational Sciences (NCATS).
An excerpt weighted towards active compounds, which were near 10% of everything screened.
GPT2 inh: blocks human glutamate pyruvate transaminase 2. AID 1671188. Recombinant GPT2, coupled pyruvate oxidase/HRP Amplex Red fluorescence. 0.25% of 100,000 active. Potency, µM (highest dose often 57.7 µM), for the others: top-dose activity change, negative = inhibition, most hits filed as inhibitors. Q8TD30; also: nearly all actives have a fitted effect of over 60% in size
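Inhibition is scored from Amplex Red fluorescence generated when pyruvate oxidase and HRP act on pyruvate released by GPT2. Reactions contain 10ng/uL enzyme, 250uM a-KG and 2mM L-alanine and run 30 min at room temperature.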
hNpr1 antagonist: human Npr1 receptor antagonism; P16066; HEK293 hNpr1 GloSensor cGMP, ANP-stimulated luminescence; Potency, µM (titrated, usually from 46.3 µM), inactives show at the highest dose activity change, negative = inhibition, usual class: inhibitors; 1.6% of 76,000 active; calls by dose curve; also: nearly all actives have a fitted effect of over 60% in size
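Compound pre-incubated 30 min at room temperature on GloSensor-loaded HEK293 cells stably carrying hNpr1 and the pGS-40F cGMP biosensor. Stimulation uses hNppA at 0.1 nM final; luminescence is taken at baseline and 20 min post-agonist.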
3T3 cytotox: kills NIH 3T3 cells | NIH 3T3 viability, CellTiter-Glo ATP luminescence, 48-72 h | Potency, µM (doses to about 96.7 µM), for the others: at the highest dose activity change, negative = cytotoxicity, most hits filed as inhibitors | 4.3% of 94,000 active; also: nearly all actives have a fitted effect of over 55% in size
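Luminescent ATP readout (CellTiter-Glo, 10 min RT) after 48 or 72 hr compound exposure of NIH 3T3 cells seeded at 400 cells/well in 1536-well format; quantitative HTS.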
HEK cytotox: kills HEK 293 cells. HEK 293 viability, ATP luminescence (CellTiter-Glo), 48-72 h. Potency, µM (doses to about 115 µM), without a hit: at the highest dose activity change, negative = cytotoxicity, actives largely listed as inhibitors. 6.6% of 94,000 active. AID 1345083; also: nearly all actives have a fitted effect of over 60% in size
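Read-out: CellTiter-Glo ATP luminescence. Cells: HEK 293, 250 cells/well. Exposure: 48 or 72 hr, 37 degree Celsius.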
FLuc inh: blocks purified firefly luciferase enzyme activity; AID 1347043; 2.5% of 76,000 active; P08659; Potency, µM (titrated, usually from 115 µM), most hits filed as inhibitors; purified P. pyralis luciferase, luminescence, biochemical; also: nearly all actives have a fitted effect of over 65% in size
Target sequence (P08659 whole entry, looked up): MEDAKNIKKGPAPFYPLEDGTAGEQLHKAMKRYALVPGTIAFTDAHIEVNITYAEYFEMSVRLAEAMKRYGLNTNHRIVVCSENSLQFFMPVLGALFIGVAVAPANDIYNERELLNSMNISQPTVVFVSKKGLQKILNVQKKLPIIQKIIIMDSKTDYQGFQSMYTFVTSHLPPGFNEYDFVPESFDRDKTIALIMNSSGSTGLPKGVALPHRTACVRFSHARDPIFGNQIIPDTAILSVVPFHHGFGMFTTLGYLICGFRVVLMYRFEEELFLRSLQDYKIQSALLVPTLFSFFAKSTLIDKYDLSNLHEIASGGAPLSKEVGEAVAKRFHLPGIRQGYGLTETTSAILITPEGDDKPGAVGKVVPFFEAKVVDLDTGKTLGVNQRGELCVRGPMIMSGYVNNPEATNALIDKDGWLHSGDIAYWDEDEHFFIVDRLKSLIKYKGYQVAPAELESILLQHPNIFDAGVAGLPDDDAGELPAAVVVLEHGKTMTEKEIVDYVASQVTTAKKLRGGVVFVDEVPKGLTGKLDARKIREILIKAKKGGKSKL
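Luminescence read by CCD imager after adding enzyme (10nM final) to wells holding compound, titrated in qHTS. Substrates 10uM each D-luciferin and ATP; buffer 50mM Tris acetate pH 7.5, 10mM Mg acetate, Tween-20, BSA.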
* = called active by the depositor; i = inactive; ? = inconclusive; · = no result shown; ! = not confirmed by another sample; [ ] = dose if it differs, or a comment. Unless noted, calls follow the shape of the dose curve; as a rule, active = well fitted curve in the direction sought with a large enough effect; inconclusive = small, poorly fitted or top-dose-only effect, or another doubt; inactive = no such curve, though single readings can be large; an effect the other way counts as inactive or inconclusive. % is scaled to controls: 0 for no effect and ±100 for the full control effect; potency is read from the fitted curve at half-maximal effect.

SMILES	GPT2 inh	hNpr1 antagonist	3T3 cytotox	HEK cytotox	FLuc inh
O=C(CC1CCCCC1)N1CCC(Cc2nc(C3CC3)n[nH]2)C1 (centres undefined)	0%	·	-18%	-11%	·
Cc1ncsc1C(=O)N1CCC2(CC1)OC(=O)N(Cc1cccnc1)C2(C)c1ccccc1 (centres undefined)	4%	4%	22µM*	i	i
Cc1[nH]ncc1CNC(=O)C1CCN(c2cn[nH]c(=O)c2)C1 (centres undefined)	i	7%	i	2%	i
COCCn1c(=O)c(C(=O)NCCc2ccc(OC)cc2)nc2cccnc21	i	·	-14%	-28%	·
O=C(Nc1ccccc1)N[C@H]1CO[C@H]2[C@@H]1OC[C@@H]2Nc1nccc(-c2cccs2)n1	-4%[88.5 µM]	-15%[70.6 µM]	?	63µM*	?
COC(=O)[C@@H]1Cc2c([nH]c3ccccc23)[C@H]2C[C@@H](NCCO)C[C@@H](c3ccccc3)N21	2%[88.5 µM]	-16%[70.6 µM]	32µM*	40µM*	?
C=CCNC(=O)c1cnn2c1CN(C(=O)c1cccnc1)CC2	i	·	-11%	i	·
CCn1cc(S(=O)(=O)N2CCC3(CC2)CC(OCCOC)CCO3)cn1 (centres undefined)	3%	-1%	0%	-6%	i
COCCN1CCC2(CCC1=O)CN(C(=O)NC(C)C)CCN2C (centres undefined)	-13%	-2%	-11%	3%	i
COC(=O)[C@@H]1Cc2c([nH]c3ccccc23)[C@H]2C[C@@H](NCc3cccnc3)C[C@@H](c3ccc(F)c(F)c3)N21	0%	-2%	?	25µM*	i
O=c1n(CC2CC2)nc2n1CCN(C1CCCC1)CC2	-1%	-1%	2%	i	i
O=C(Nc1ccccc1F)C1CCN(C(=O)c2ncn3c2COC(c2ccc(F)cc2)C3)CC1 (centres undefined)	0%	-3%	i	-1%	?
C#Cc1cccc(C(=O)N2CCC(Cc3ccc(Cl)cc3)(C(=O)OCC)CC2)c1	-14%	-5%	20µM*	?	i
Cc1nc2cc(N3CCCC(C(=O)O)C3)cnc2nc1C (centres undefined)	i	3%	-20%	-17%	i
CCCS(=O)(=O)N[C@H]1C[C@@H](c2nc(-c3ccc4c(c3)OCO4)no2)N(C)C1	3%[88.5 µM]	1%[70.6 µM]	-25%[174 µM]	?	45µM*
Cc1nn(-c2ccccc2)c2c1C(C)N(C1CCN(C(=O)c3ccc(F)cc3)C1)C2=O (centres undefined)	·	·	?	45µM*	·
O=C(Nc1cccc(Cl)c1)C1CCc2sc(C(=O)N3CCCC3)cc2C1 (centres undefined)	i	?	28µM*	40µM*	i
COc1ccc(F)cc1-c1ccc(CN2CCC(N[S+](=O)([O-])c3cccc(C(F)(F)F)c3)C2)cc1 (centres undefined)	·	·	13µM*	20µM*	·
COc1ccc(-c2ncc3c(n2)OCCN(C)C3=O)cc1OC	-14%[88.5 µM]	2%[70.6 µM]	?	i	40µM*
O=C(c1ccccn1)N1CCC(Cc2nc(C3CC3)n[nH]2)C1 (centres undefined)	0%	-11%	i	-5%	i
CC(C)c1noc(C2Cc3ccccc3N2C(=O)Nc2ccc3c(c2)OCCO3)n1 (centres undefined)	-10%	-14%	?	?	16µM*
O=C(NCCc1cnc[nH]1)c1cc(-c2ccccc2F)cc2c1OCCN2Cc1cccnc1	0%	-15%	?	?	i
CCOC(=O)c1ccc(NC(=O)Cn2c(N3CCc4ccccc4C3)nc(C)cc2=O)cc1	i	-13%	32µM*	32µM*	i
Cn1ncc2c(C(=O)NCCc3ccc(Cl)cc3)cc(-c3ccc(Cl)cc3)nc21	-13%	·	?	-18%	·
COc1cc(-c2nccc3c(=O)cc(N4CCOCC4)oc23)ccn1	2%[88.5 µM]	5%[70.6 µM]	?	-15%[172 µM]	i
SMILES	GPT2 inh	hNpr1 antagonist	3T3 cytotox	HEK cytotox	FLuc inh
O=C(CCCc1ccccc1)N1CCCCCC1c1nc(C2CC2)no1 (centres undefined)	-21%	-8%	?	50µM*	i
Cc1cccc(C(=O)NC2CCCN(Cc3ccc(-c4cc(C)cc(C)c4)cc3)C2)c1 (centres undefined)	i	·	?	40µM*	·
COc1ccccc1Nc1ccnc(N2CCCC(C(=O)N3CCCCC3)C2)n1 (centres undefined)	i	·	35µM*	35µM*	·
Cc1ccc(S(=O)(=O)N2CCCC(Cn3c(C4CC4)nc4cccnc43)C2)cc1F (centres undefined)	i	0%	-21%	?	i
Cc1ccc(Nc2ccnc(N3CCCC(C(=O)NCC4CC4)C3)n2)cc1 (centres undefined)	i	·	35µM*	35µM*	·
Cc1csc(Nc2ccc3c(n2)CN(Cc2ccc(F)cc2)C(=O)CO3)n1	i	?	?	8.9µM*	i
CC(Cc1cccnc1)Nc1cc(-c2ccccc2F)nc2ccnn12 (centres undefined)	i	4%	?	79µM*	i
Oc1ccccc1CN1CCOC[C@H]1c1ncc(-c2cccc(Cl)c2)[nH]1	-4%[88.5 µM]	-18%[70.6 µM]	?	89µM*	i
CCOC(=O)N1CCC(n2ccnc2-c2cc3n(n2)CCNC3)CC1	-2%	-2%	2%	-1%	i
CCOCCOC1CCN(C(=O)c2ccccc2OC)CC1	i	1%	-9%	0%	i
COc1ccc(Nc2ccnc(N3CCC(C(=O)NCC4CC4)CC3)n2)cc1	-43%	·	40µM*	?	·
CCc1cc(CN2CC[C@@H](c3ccc4c(c3)OCO4)[C@H](O)C2)[nH]n1	2%	1%	i	17%	i
CC(=O)Oc1c(-c2ccc(NC(=O)c3ccco3)cc2)c(-c2cccc(F)c2)nn1-c1ccc(C)cc1	28µM*	-15%	?	?	i
Cc1ccc(C(CC(=O)N2CCC(C)CC2)c2cn(C)c3ccccc23)cc1 (centres undefined)	-6%	-9%	-26%	-15%	i
O=C(NCc1cccnc1)c1nc(-c2ccc(Cl)nc2)c2ccccn12	-14%	·	?	79µM*	·
Cc1cc(C2CC(C(=O)NCCc3ccccc3)CN(C(=O)C3CC3)C2)ccc1F (centres undefined)	i	-15%	32µM*	?	i
Cc1ccc(C(=O)N2CCC3(CC2)N=C(c2ccccc2)NO3)cc1	i	1%	-7%	?	i
Cc1cc(C)c(CNC(=O)c2cc(-c3ccccc3C)cc3ncn(C)c23)c(=O)[nH]1	2%[88.5 µM]	-5%[70.6 µM]	?	112µM*	i
O=C(NCCc1ccccn1)c1ccc(OC2CCNCC2)nc1	i	?	?	?	7.9µM*
COc1ccccc1-c1ccc2ncc(Nc3cccc(N[S+](C)(=O)[O-])c3)n2n1	-4%[88.5 µM]	-20%[70.6 µM]	?	63µM*	i
Cc1ccc(-c2cc(C(=O)NCC(F)F)nn3cnnc23)cc1	i	·	-3%[138 µM]	0%[172 µM]	·
